# From PubChem BioAssay AID493084 (National Center for Advancing Translational Sciences (NCATS), 2011)
# Screen size: about 360,000 compounds; about 650 (0.18%) were called active. Rule as the data show it: active = activation above about 30%; inactive = the rest. Only a selection was taken, and actives are over-represented in it overall.
# Biological target: Thyrotropin-releasing hormone receptor (Homo sapiens) (UniProt P34981)
# Assay: qHTS for Small Molecule Agonists and Allosteric Enhancers of Human TRH Receptor: Primary Screen for Agonists. Also: 0% is about no effect.
# Settings: TRHR cells, calcium flux fluo-8, FDSS agonist mode; at 2 µM; hits give high values
# From the text: NIH Chemical Genomics Center [NCGC] NIH Molecular Libraries Probe Centers Network [MLPCN] MLPCN Grant: MH089816-01 Assay Submitter (PI): Marvin Gershengorn This project aims to identify small drug-like molecules that activate (agonists) the thyrotropin releasing hormone (TRH) receptor (TRHR) or enhance its TRH-stimulated activity (allosteric enhancers). TRHR, a drug-accessible cell surface receptor expressed in specific brain regions, and its ligand TRH have been implicated in several central nervous system disorders, including depression and anxiety. Small molecule TRHR agonists or allosteric enhancers that are metabolically stable and able to cross the blood-brain barrier might serve as probes to elucidate the roles of brain TRH receptors in animal models, and might be valuable as lead compounds for the development of drugs to treat patients with central nervous system disorders. Upon TRHR-Gq activation in TRHR cells, intracellular calcium is released from stores in the endoplasmic reticulum. […] This primary screen measures compound-induced activation of calcium release.
# For the HTS assay freshly prepared cells are plated at a density of 2000/well in 3 ul of complete DMEM medium containing 10% serum in 1536-well plates and cultured over night at 37 C in a humidified incubator with 5% CO2. The next day, 2 ul of a no wash calcium dye (ABD Bioquest) was added to the cells and plates were incubated at room temperature for 1 hour. For the assay, assay plates were loaded into the FDSS kinetic plate reader. A 10 cycle (1 second/cycle) baseline measurement is taken and then the FDSS online 1536 pintool delivers 23 nl of compound library (as well as TRH controls) to the plate. The plate is measured for kinetically at 1 cycle/sec for 180 seconds and is considered to be the agonist portion of the assay (eg, compounds which activate a positive calcium response during this portion are flagged as potential agonists). Following the 180 second read, 1 ul of either an EC20 (positive modulation assay) is delivered by an onboard pipette head. Measurements are taken kinetically for an additional 180 seconds. TRHR FDSS Screening Protocol 1. Reagent, 3 uL 2000 cells/well 1536 TC treated Black plate in media containing 10% FCS 2. Time, 18 hours, 33.5C 5% CO2 (cells grown at 37C) 3. Reagent, 2 uL ABD fluo-8 Ca dye 4. Time, 30 min-1.5hrs hours, Room temp (6 plates/batch) 5. Detector, EX 480/EM 530C, FDSS 10 cycles baseline (1sec/cycle) 6. Compound, 23 nL of stock solution from library 7. Detector, EX 480/EM 530C, FDSS […] (1sec/cycle) Agonist mode 8. Compound, 1 ul EC20 of TRH made up in HEPES HBSS, 10 nM final 9. Detector, EX 480/EM 530C, FDSS 100 cycles (1sec/cycle) Potentiator mode
# Thyrotropin-releasing hormone receptor (Homo sapiens), sequence (P34981 whole entry, looked up): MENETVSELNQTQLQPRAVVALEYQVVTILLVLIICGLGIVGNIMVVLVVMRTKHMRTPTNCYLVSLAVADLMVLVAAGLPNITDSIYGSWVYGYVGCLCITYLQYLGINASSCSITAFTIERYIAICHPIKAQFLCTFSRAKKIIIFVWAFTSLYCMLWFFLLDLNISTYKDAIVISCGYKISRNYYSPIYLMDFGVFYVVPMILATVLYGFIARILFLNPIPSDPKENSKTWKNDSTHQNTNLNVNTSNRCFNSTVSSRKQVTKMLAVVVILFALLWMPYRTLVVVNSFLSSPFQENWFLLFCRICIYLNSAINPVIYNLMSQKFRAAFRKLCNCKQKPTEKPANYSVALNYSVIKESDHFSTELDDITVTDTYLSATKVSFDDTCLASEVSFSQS
row,Structure (SMILES),activation
1,COc1cc2ccccc2cc1C(=O)Nc1cccc(-c2nc3ccccc3o2)c1,0.963% (inactive)
2,CC(=O)c1ccc(NC(=O)CSc2nc(-c3ccccc3F)nc3c2c(=O)n(C)c(=O)n3C)cc1,0.407% (inactive)
3,O=C(Cn1cnc2c(oc3ccccc32)c1=O)Nc1ccc(OC(F)(F)F)cc1,0.788% (inactive)
4,CCN(CCCNC(=O)Cn1ncc2c([nH]c3ccccc32)c1=O)c1cccc(C)c1,-0.233% (inactive)
5,CCC(CC)c1nn2cc(-c3ccccc3)nc2s1,6.57% (inactive)
6,Cc1cccc2c(=O)cc(CSc3ccccc3NC(=O)C(C)C)[nH]c12,0.235% (inactive)
7,COc1ccccc1-n1c(-c2ccc(C)cc2)cn2c3c(=O)n(C)c(=O)n(C)c3nc12,0.636% (inactive)
8,CCCCN1C(=O)c2[nH]nc(-c3ccccc3O)c2C1c1cccc(OCc2ccccc2)c1 (configuration not stated),0.132% (inactive)
9,COc1cccc2cc(-c3nc(Cl)c4c5c(sc4n3)CC(C)CC5)c(=O)oc12 (configuration not stated),0.639% (inactive)
10,N#Cc1nc(/C=C/c2ccc(F)cc2)oc1NC1CCCCC1,0.903% (inactive)
11,Cc1ccc(C(=O)NC2CCN(C#N)CC2)cc1,0.438% (inactive)
12,COc1ccccc1C(=O)Nc1c(C(=O)N(C)Cc2ccccc2)sc2nc(C)c(Cl)c(C)c12,-1.19% (inactive)
13,CCOC(=O)c1cc2c(=O)n3ccccc3nc2n(CCCOC)c1=NC(=O)C(C)Oc1ccccc1 (configuration not stated),0.485% (inactive)
14,CC1CCCN(c2csc3ccc(F)cc3c2=O)C1 (configuration not stated),0.824% (inactive)
15,O=C(CNC(=O)c1ccc(Cl)c(C(F)(F)F)c1)OC(C(=O)Nc1cc(C(F)(F)F)ccc1Cl)c1ccccc1 (configuration not stated),1.33% (inactive)
16,Cc1ccc2nc(N3C(=O)C(O)=C(C(=O)c4ccco4)C3c3cccc(O)c3)sc2c1 (configuration not stated),0.69% (inactive)
17,Oc1c(C(c2ccc(F)cc2)N2CCN(Cc3ccccc3)CC2)sc2nc(-c3ccco3)nn12 (configuration not stated),-0.524% (inactive)
18,CCc1cccc(NC(=O)CN(c2ccc(C)c(C)c2)S(=O)(=O)c2ccsc2C(=O)OC)c1,0.768% (inactive)
19,CCOC(=O)c1c(C)oc2ccc(N(C(=O)c3ccncc3)S(=O)(=O)c3ccc(CC)cc3)cc12,0.327% (inactive)
20,O=[S+]([O-])(c1ccc2c(c1)OCCO2)N1CCN([S+](=O)([O-])c2c(Cl)cc(Cl)cc2Br)CC1,-1.11% (inactive)
21,Cc1ccc(Cl)cc1N1CCN(C(=O)c2cn(C)c3ccc(S(=O)(=O)N(C)C4CCCCC4)cc3c2=O)CC1,-1.19% (inactive)
22,CCOc1cc(/C=C(\C#N)c2nc(-c3cccs3)c(NC(C)=O)s2)ccc1O,37.3% (active)
23,COc1ccccc1OCC(=O)Nc1nnc2n1CCS2,0.414% (inactive)

row,Structure (SMILES),activation
1,COc1ccccc1CNC(=O)NCc1noc2ccc(C)cc12,-0.0554% (inactive)
2,CCCC12CN3CC(CCC)(CN(C1)C3c1c[nH]c3ccc(OC)cc13)C2=O (configuration not stated),2.39% (inactive)
3,COc1cc(OC)c(OC)cc1/C=C/c1nc2cc3ccccc3cc2c(=O)n1-c1ccc(F)c(Cl)c1,0.234% (inactive)
4,COc1ccc(NC(=O)c2ccc3oc(=O)c(S(=O)(=O)c4ccc(F)cc4)cc3c2)c(OC)c1,-0.513% (inactive)
5,COc1cc(C(=S)NCc2ccccc2)cc(Br)c1O,-0.891% (inactive)
6,Nc1c(C(=O)c2cccs2)sc2nsc(SCCN3CCCCC3)c12,99.5% (active)
7,CCNS(=O)(=O)c1ccc(NC(=O)CSc2nc(-c3ccco3)cc(C(F)(F)F)n2)cc1,-0.0767% (inactive)
8,COc1ccc(-n2ccn(CC(=O)Nc3ccc(C)c(C)c3)c(=O)c2=O)cc1OC,0.851% (inactive)
9,COc1ccc(-c2nc(Cn3c(=O)cc(C)c4c(C)nn(-c5ccccc5)c43)c(C)o2)c(OC)c1,0.643% (inactive)
10,CCOc1cccc2c1N[C@@H](c1ccc(C(=O)O)cc1)[C@H]1CC=C[C@@H]21,0.0412% (inactive)
11,COc1ccc(-c2onc(C)c2C)cc1S(=O)(=O)NCC1CCN(Cc2cccc(F)c2)CC1,-0.0549% (inactive)
12,CCCN(CCC)C(=O)C1CCCN(c2ncnc3c2nc2n3CCCCC2)C1 (configuration not stated),-0.956% (inactive)
13,COc1ccc(CNC(=O)Cc2coc3ccc(C(C)C)cc23)cc1,-0.0096% (inactive)
14,Cc1cccc(-n2ncc(C(=O)N3CCN(c4ccc(Cl)cc4)CC3)c2C2CCN(C(=O)OC(C)(C)C)CC2)c1,3.67% (inactive)
15,COC(=O)c1ccccc1NC(=O)c1cc(-c2ccccc2O)no1,-0.321% (inactive)
16,Cc1cc2c(s1)c1cnn(Cc3cc(F)c(Cl)cc3Cl)c(=O)c1n2C,0.185% (inactive)
17,CCc1ccc(S(=O)(=O)n2ccnc2)cc1,0.631% (inactive)
18,Cc1cc2nc3c(=O)n(Cc4ccccc4)c(=O)[nH]c3nc2cc1N,134% (active)
19,O=C(O)c1ccc(CSc2nc3cccnc3n2Cc2cccc(F)c2)cc1,-0.0878% (inactive)
20,O=C(CSc1nc(C2CC2)nc2ccccc12)Nc1ccc2c(c1)OCCO2,-1.49% (inactive)
21,O=C(NCc1nnc(C(=O)Nc2ccc(C(F)(F)F)cc2Cl)o1)c1ccccc1,-2.31% (inactive)
22,O=C(CCCCCn1c(=O)[nH]c2ccccc2c1=O)NCCc1c[nH]c2ccccc12,-0.335% (inactive)
23,COc1cc(/C=C(\C#N)c2nc3ccccc3[nH]2)ccc1O,33.3% (active)

row,Structure (SMILES),activation
1,CCOC(=O)c1ccc(-c2ccc(/C=C(\C#N)C(=O)Nc3ccc(C)cc3)o2)cc1,1.6% (inactive)
2,COc1ccc(CCNC(=O)Cn2c(=O)cc(C(F)(F)F)c3c(C)nn(C)c32)c(OC)c1,-0.214% (inactive)
3,CCOC(=O)c1cccc(NC(=O)c2cc(CN3CCCC3)on2)c1,0.429% (inactive)
4,COc1ccc(NC(=O)CSc2nc3ccccc3n2CC(=O)N2CCCCC2C)cc1 (configuration not stated),-0.312% (inactive)
5,O=C(NCc1ccc(Cl)cc1)c1ccc2c(c1)nnn2C1CCCC1,-0.129% (inactive)
6,COc1cccc(NC(=O)Nc2ccc3c(c2)N(C)C(=O)c2ccccc2S3)c1,-0.213% (inactive)
7,CCN(c1ccc(Cl)cc1)S(=O)(=O)c1nnc(NC(=O)c2ccco2)s1,-0.115% (inactive)
8,CC(=O)Nc1ccc(NC(=O)[C@@H](NC(=O)c2cccc(C)c2)C(C)C)cc1,0.205% (inactive)
9,N#C/C(=C/c1ccc(N2CCCCC2)o1)C(=O)NCCc1c[nH]c2ccccc12,43.2% (active)
10,O=C(/C=C/c1ccc(N2CCOCC2)cc1)c1ccccc1,42.4% (active)
11,CCC(=O)Nc1ccc(C)cc1-c1nc2ccccc2n(Cc2ccccc2)c1=O,0.131% (inactive)
12,Cc1ccc2nc(/C(C#N)=C/c3ccc(-c4ccc(C(=O)OC(C)C)cc4)o3)[nH]c2c1,69.6% (active)
13,Cc1c(NC(=O)C(C)(C)C)cccc1-c1nc2ccccc2s1,1.53% (inactive)
14,COc1ccc(-n2c(SCC(=O)Nc3ccc(Cl)c(C)c3)nc3n[nH]c(C)c3c2=N)cc1,0.481% (inactive)
15,Cc1ccc(NC(=O)c2oc3ccc(S(=O)(=O)N4CCCCC4)cc3c2C)cc1Cl,1.26% (inactive)
16,Cc1nc2ccc(S(=O)(=O)N(CC(=O)Nc3ccc(F)cc3)Cc3ccccc3)cc2s1,-0.726% (inactive)
17,COc1cc(/C=C2/SC(=S)N(Cc3ccccc3)C2=O)cc(OC)c1O,33.6% (active)
18,Cc1ccccc1NC(=O)c1cc2c([nH]c1=O)CC(C)(C)CC2=O,1.28% (inactive)
19,O=S(=O)(c1ccc(Br)cc1)c1nnn2c1nc(N1CCOCC1)c1sccc12,-0.0076% (inactive)
20,Cc1ccc(Cn2ncc3c4sc(C)cc4n(C)c3c2=O)c(C)c1,0.195% (inactive)
21,CC1=CC2=NC(=O)/C(=C/c3coc4ccccc4c3=O)C(=N)N2O1,111% (active)
22,CCOC(=O)CC1C(=O)NCCN1c1nc2c(C)cccn2c(=O)c1/C=C1\SC(=S)N(C(C)CC)C1=O (configuration not stated),52.4% (active)
23,CCOC(=O)C1CCN(c2nc3c(S(=O)(=O)c4ccc(CC)cc4)nnn3c3ccc(Cl)cc23)CC1,0.759% (inactive)

row,Structure (SMILES),activation
1,O=[S+]([O-])(c1ccc(OC(F)(F)F)cc1)N1CCN([S+](=O)([O-])c2ccc3c(c2)OCCO3)CC1,-0.283% (inactive)
2,O=C(NCCc1ccccc1)C(=O)NCC(c1ccco1)S(=O)(=O)c1ccccc1 (configuration not stated),-0.0493% (inactive)
3,N#CN1CCC(NC(=O)c2ccc(F)cc2)CC1,1.13% (inactive)
4,O=C(CCSCc1cccc(F)c1)NCc1ccccc1,-0.592% (inactive)
5,Cc1noc(C)c1-c1ccc2ncnc(NCc3ccc(F)c(F)c3)c2c1,21.5% (inactive)
6,N#C/C(=C\c1ccccc1F)c1nc2ccccc2c(=O)[nH]1,3.32% (inactive)
7,COc1cc(Cl)c(NC(=O)CC(C)S(=O)(=O)c2cc3c(cc2C)NC(=O)CO3)c(OC)c1 (configuration not stated),-0.196% (inactive)
8,CSc1ccc(NC(=O)Cn2nnnc2-c2ccccc2F)cc1,0.477% (inactive)
9,CCc1ccccc1NC(=O)/C(=C/c1ccccc1)c1ccccc1,56.2% (active)
10,COc1cccc2c1cc1c(=O)n(CC(=O)N3CCN(c4ccccc4)CC3)nc(C)n12,0.0688% (inactive)
11,Cn1nnnc1Sc1ncnc2scc(-c3ccccc3[N+](=O)[O-])c12,-0.547% (inactive)
12,COC(=O)c1ccccc1NC(=O)c1ccc(C#N)cc1,0.34% (inactive)
13,CCOC(=O)c1c(S(=O)(=O)N2CCC(C(=O)NCc3ccccc3OC)CC2)c(C)n(C)c1C,-0.102% (inactive)
14,O=C(O)CCC(=O)Nc1ccc(N2CCOCC2)cc1,0.0804% (inactive)
15,COC(=O)C1=C(C)NC2=C(C(=O)c3ccccc32)C1c1ccc(-c2ccc(C(=O)O)cc2)o1 (configuration not stated),46.3% (active)
16,COc1cc(C(=O)NCCS(=O)(=O)N2CCN(c3ccccc3)CC2)cc(OC)c1OC,0.101% (inactive)
17,COc1cccc(C(=O)NC(=O)Nc2nc(C)cc(C(F)(F)F)n2)c1,1.04% (inactive)
18,Cn1ccc2cc(S(=O)(=O)N3CCCC(C(=O)NCc4ccccc4F)C3)ccc21 (configuration not stated),-0.718% (inactive)
19,Cc1cc(C)cc(NC(=O)CSc2nc3nccnc3c(=O)n2CCc2c[nH]c3ccccc23)c1,0.728% (inactive)
20,CCc1ccc(N(CC)C(=O)CCn2cnc3onc(-c4ccc(F)cc4)c3c2=O)cc1,0.0408% (inactive)
21,O=C(CCS(=O)(=O)c1cc(Br)cc2c1N(C(=O)C1CC1)CC2)Nc1ccc(C(F)(F)F)cc1,-0.155% (inactive)
22,COc1ccc(Cn2c(=O)c3oc4ccccc4c3n(CC(=O)Nc3ccc(F)cc3F)c2=O)cc1,1.15% (inactive)
23,COc1ccc(N2CCN(C3=NS(=O)(=O)C(c4cccc(Br)c4)=C3C)CC2)cc1,-0.301% (inactive)
